Laboratory results taken from PubChem BioAssay (NCATS).
Inconclusive results are not listed. A number with no mark means an inactive call. Activity calls are given as the source filed them. The call rests on the fitted dose curve; in most records, active means well fitted inhibition curve with a large enough effect; inconclusive means small, poorly fitted or top-dose-only effect; inactive means flat fitted curve, though single readings scatter.

Tested on: JCK
Test: qHTS profiling for inhibitors of Plasmodium falciparum proliferation (AID 504749); further: nearly all actives have a fitted effect of over 60% in size;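 on activity, negative = inhibition: 0% = DMSO vehicle and full inhibition = artemisinin control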
Settings: P. falciparum in erythrocytes, SYBR Green DNA, 72 h; series mostly up to 28.7 µM; activity, negative = inhibition: at the top concentration
Outline: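 SYBR Green fluorescence of parasite DNA, read after lysis and overnight dark incubation, measured growth over 72 h in erythrocyte culture at 0.3% parasitemia and 2.5% hematocrit. Data normalised to DMSO and 0.29 uM artemisinin, with plate-drift correction.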
Potency means the concentration at half of the fitted maximal effect.

SMILES | activity, negative = inhibition | Potency
CCCCCCCCCCCCCCNCCO | -8.82% | 
CCCCc1nc(Cl)c(CO)n1Cc1ccc(-c2ccccc2-c2nn[nH]n2)cc1 | 3.92% | 
C=CCc1ccc(O)c(OC)c1 | 4.03% | 
CCN(CC)CCOC(=O)C(c1ccccc1)C1CCCCC1 (stereo not given) | -10.3% | 
CNCCC(Oc1ccccc1C)c1ccccc1 (stereo not given) | 3.41% | 
CN(C(=O)CN(CCO)CC(=O)N(C)C(C)(C)Cc1ccccc1)C(C)(C)Cc1ccccc1 | -6.87% [at 12.8 µM] | 
O=C1OC(c2ccc(O)cc2)(c2ccc(O)cc2)c2ccccc21 | -4.12% | 
C#C[C@]1(O)CC[C@H]2[C@@H]3CCc4cc(OC5CCCC5)ccc4[C@H]3CC[C@@]21C | -12.7% | 
O=S1(=O)c2cccc3cccc(c23)N1CCCN1CCN(c2ccc(F)cc2)CC1 | 3.58% | 
CCOc1ccc(Cc2nccc3cc(OCC)c(OCC)cc23)cc1OCC |  | 10 µM (active)
c1ccc(OCc2ccc(CCCN3CCOCC3)cc2)cc1 | 5.69% | 
CN1CCC(=C2c3ccccc3Sc3ccccc32)CC1 | -21.6% | 
C[C@@H](CN(C)C)CN1c2ccccc2Sc2ccccc21 | -9.91% [at 12.8 µM] | 
CC(C)=CCC1C(=O)N(c2ccccc2)N(c2ccccc2)C1=O | -5.39% | 
CCCCCCCCCCCCCCCC[N+](C)(C)CCN(Cc1ccc(OC)cc1)c1ncccn1 | -26.3% [at 12.8 µM] | 
O=C(N/N=C/c1ccccc1O)c1ccncc1 | -16.9% | 
CN1C2CCC1CC(OC(=O)c1c[nH]c3ccccc13)C2 (stereo not given) | 2.47% | 
Cc1cccc(C)c1NC(=O)CN1CCN(CCCC(c2ccc(F)cc2)c2ccc(F)cc2)CC1 | -25.2% [at 12.8 µM] | 

SMILES | activity, negative = inhibition | Potency
CC/C(=C(/CC)c1ccc(O)cc1)c1ccc(O)cc1 | -7.02% | 
CC[N+](CC)(CCNC(=O)C(=O)NCC[N+](CC)(CC)Cc1ccccc1Cl)Cc1ccccc1Cl |  | 10 µM (active)
O=C(CCN1CCC(c2ccccc2)C1)c1ccc2c(c1)OCCO2 (stereo not given) | -5.13% | 
Cc1ccc(O)c2ncccc12 | -0.501% | 
Oc1c(I)cc(I)c2cccnc12 | -27.4% | 
CCOC(=O)/C=C(C)/C=C/C=C(C)/C=C/c1c(C)cc(OC)c(C)c1C | 17.4% | 
CCN(CCCc1ccccc1)CCCc1ccccc1 | -14.7% [at 12.8 µM] | 
Cc1cc(N)c2cc(NC(=O)Nc3ccc4nc(C)cc(N)c4c3)ccc2n1 |  | 11.2 µM (active)
C[C@@H]1C[C@H]2[C@@H]3CCC4=CC(=O)C=C[C@]4(C)[C@@]3(F)[C@@H](O)C[C@]2(C)[C@H]1C(=O)CO | -13.7% | 
CC(=O)c1ccc2c(c1)N(CCCN1CCC(CCO)CC1)c1ccccc1S2 | -8.84% [at 12.8 µM] | 
CCN(CC)CCNC(=O)COc1ccc(Cl)cc1 | -0.298% | 
Oc1c(I)cc(Cl)c2cccnc12 | -7.21% | 
OCc1ccccc1O | -9.57% | 
CC(=O)Nc1c(I)cc(I)c(C(=O)O)c1I | 9% | 
COc1cc2c(cc1OC)C(C(C(=O)N(CCc1ccc(OC)c(OC)c1OC)CCc1ccc(OC)c(OC)c1OC)c1ccccc1)=NCC2 (stereo not given) |  | 10 µM (active)
O=C1[C@H]2CCCC[C@H]2C(=O)N1CCCCN1CCN(c2nsc3ccccc23)CC1 | -5.72% | 
C[C@@H]1CN(CCCn2c3ccccc3c3ccccc32)C[C@H](C)N1 | -15.6% | 
